# Measured values as given in PubChem BioAssay (NCATS).
# Results filed as inconclusive are left out. Entries that show only a call come without a potency. Calls of active or inactive are those of the source. Calls come from the whole dose curve; as a rule, active = well fitted cell-killing curve with a large enough effect; inconclusive = small, poorly fitted or top-dose-only effect; inactive = flat fitted curve, though single readings scatter.
# Assay: Quantitative highthroughput screen to assess conditional lethalithy of P12 Ichikawa cells grown in RPMI1640 with dialyzed fetal bovine serum (RPMI+ds) (AID 1963880); note: nearly all actives have a fitted effect of over 35% in size
# Details: ATP luminescence, 48 h; Potency: P12-Ichikawa viability; series mostly up to 45.8 µM
# From the text: Assay Provider: Jason Cantor Ph.D.
# Department of Biochemistry
# University of Wisconsin-Madison, Madison, WI, USA
# Chemical screening studies have identified drug sensitivities across hundreds of cancer cell lines but most putative therapeutics fail to translate. Discovery and development of drug candidates in models that more accurately reflect nutrient levels in human blood is a major challenge. Here we performed high-throughput screens in conventional versus Human Plasma-Like Medium (HPLM) to identify compounds that were "missed" when screening using the artificial culture condition. Sets of conditional anticancer compounds spanned phases of clinical development and included non-oncology drugs were assessed. […] We also traced conditional phenotypes for several chemotherapeutics to availability of HPLM-specific metabolites and confirmed others for compounds whose reported targets are encoded by nonessential genes. Our findings establish generalizable strategies for exploiting conditional lethality in HPLM to reveal therapeutic candidates and mechanisms of action in cancer cells.
# Described herein are the results of each viability screens against three cell lines: NOMO1 (an acute myeloid leukemia cell line); P12-Ichikawa (a T-cell acute lymphoblastic leukemia); and SEM (a B-cell ALL). Each assay was screened using 3 different cell culture media: homemade human plasma-Like medium with 10% dialyzed fetal bovine serum (HPLM+ds); RPMI1640 with 10% untreated FBS and 5mM glucose (RPMI+s); and RPMI1640 with 10% dialyzed fetal bovine serum and 5 mM glucose (RPMI+ds).
# PROTOCOL TABLE (as described by Inglese J, Shamu CE and Guy RK. 2007)
# SEQUENCE No. (e.g., 1, 2, 3, etc.); […] (e.g., Cells, Incubation, Reagent, etc.); VALUE and DESCRIPTION.
# 1; Cells; 5 uL; white, solid bottom 1536-well Greiner assay plate.
# 2; Compounds; 23 nL; Kalypsis pin tool (Wako USA) equipped with a 1536-well pin head to transfer to the assay plates.
# 3; Incubation; 48 hours; 37C incubation.
# 4; Reagent; 3 uL; CellTiter Glo (Promega).
# 5; Incubation; 5 min, room temperature
# 6; Detection; Luminescence, Viewlux PerkinElmer.
# NOTES (numbers refer to Sequence numbers above)
# 1. Briefly, 5 ul of cell reagent was dispensed using a Multidrop Combi Dispenser. The NOMO1 and SEM cells were plated at 500 cells/well and the P12-Ichikawa line at 1000 cells/well.
# 2. After seeding the cells, 23 nL of MIPE 4.1 library compounds (in DMSO) were added to each plate using a Kalypsys 1536 Pintool dispenser. Bortezomib at final concentration of […] and DMSO were added to each plate as positive and negative controls respectively. For each screen, MIPE 4.1 compounds were added over an eleven-point concentration range […] in 3-fold dilutions.
# 3. Each plate was covered with a stainless steel gasketed lid to prevent evaporation and incubated for 48 hour at 37C, 95% relative humidity, and 5% CO2.
# 4-5. Three microliter CellTilter-GloTM luminescent substrate mix (Promega) reagent was added to the assay plate and incubated at room temperature for 5 min.
# 6. The luminescence signal was measured using a ViewLux (PerkinElmer) multiplate reader with a 2 second exposure time per plate. Data for each compound were normalized as percent viability such that measurements for DMSO and the empty well controls in each plate were defined as 100% and 0%, respectively.
# Potency is the fitted concentration of half-maximal effect.
row,SMILES,Potency
1,CN1CCN(c2c(F)cc3c(=O)c(C(=O)O)cn(CCF)c3c2F)CC1,inactive
2,COc1ccc(-c2oc3cc(OC)ccc3c2C(=O)c2ccc(C#N)cc2)cc1,2.96 µM (active)
3,Cc1c(-c2cccc3c(CCCOc4cccc5ccccc45)c(C(=O)O)n(Cc4cccnc4)c23)c(COc2ccc(N3CCN([S+](=O)([O-])N(C)C)CC3)cc2)nn1C,inactive
4,CCOC(=O)O[C@]1(C(=O)OCCl)CC[C@@H]2[C@H]3CCC4=CC(=O)C=C[C@]4(C)[C@@H]3[C@@H](O)C[C@@]21C,inactive
5,C[C@H]1C[C@H]2[C@@H]3CCC4=CC(=O)C=C[C@]4(C)[C@@H]3C(=O)C[C@]2(C)[C@@]1(O)C(=O)CO,inactive
6,Cc1n[nH]c(C)c1Cc1sc2c(c1C(=O)N1C[C@H](O)CO1)c(=O)n(C)c(=O)n2CC(C)C,inactive
7,CCn1c(C(=O)N(C2CC2)C2CC2)cc2c3c(ncn3C)c(Nc3cc(C)n(C)n3)nc21,inactive
8,COc1cccc(OC)c1-c1cc(C(=O)NC2(C(=O)O)C3CC4CC(C3)CC2C4)nn1-c1ccnc2cc(Cl)ccc12 (stereo not given),inactive
9,Cn1cc(-c2[nH]c3cc(NC(=O)[C@H](N)C4CCCCC4)cc4c3c2C=NNC4=O)cn1,6.62 µM (active)
10,O=C1CCc2ccc(OCCCCN3CCN(c4cccc(Cl)c4Cl)CC3)cc2N1,inactive
11,CS(=O)(=O)c1ccc(Oc2cc(F)cc(C#N)c2)c2c1[C@H](O)C(F)(F)C2,inactive
12,Cc1cc(Nc2cc(N3CCN(C)CC3)nc(C=Cc3ccccc3)n2)n[nH]1,2.7 µM (active)
13,COc1ccc(Nc2cc(-c3cnc(N)nc3)nc(N3CCOCC3)n2)cn1,2.64 µM (active)
14,Nc1ccn([C@@H]2C(F)=C(CO)[C@@H](O)[C@H]2O)c(=O)n1,6.6 µM (active)
15,O=C(Nc1cc2cc[nH]c2cn1)c1ccccc1,5.9 µM (active)
16,Cc1nnc(NS(=O)(=O)c2ccc(N)cc2)s1,13.2 µM (active)
17,C[C@@H]1CN(Cc2ccc(F)cc2)[C@@H](C)CN1C(=O)c1cc2c(C(=O)C(=O)N(C)C)cn(C)c2cc1Cl,inactive
18,COc1cc2nc(N3CCN(C(=O)C4COc5ccccc5O4)CC3)nc(N)c2cc1OC (stereo not given),inactive
19,CCN(CC)CC#CCOC(=O)C(O)(c1ccccc1)C1CCCCC1 (stereo not given),inactive
20,NNCCc1ccccc1,inactive

row,SMILES,Potency
1,COC(=O)N[C@H](C(=O)N[C@@H](Cc1ccccc1)[C@@H](O)CN(Cc1ccc(-c2ccccn2)cc1)NC(=O)[C@@H](NC(=O)OC)C(C)(C)C)C(C)(C)C,inactive
2,Cc1ccc(C(=O)c2cc(O)c(O)c([N+](=O)[O-])c2)cc1,inactive
3,COc1ccc(-n2c(C)c([N+](=O)[O-])c3ccc(O)cc32)cc1,inactive
4,CN[C@@H]1[C@@H](O)[C@@H](O[C@@H]2[C@@H](O)[C@H](O[C@H]3O[C@H](CN)[C@@H](O)[C@H](O)[C@@H]3O)[C@@H](N)C[C@@H]2NC(=O)[C@@H](O)CN)OC[C@]1(C)O,inactive
5,Cc1[nH]nc2ccc(-c3cncc(OC[C@@H](N)Cc4ccccc4)c3)cc12,3.32 µM (active)
6,CC[C@H](C=C[C@@H](C)[C@H]1CC[C@H]2[C@@H]3CC=C4C[C@@H](O)CC[C@]4(C)[C@@H]3CC[C@]12C)C(C)C,inactive
7,OCCN1CCN(CCCN2c3ccccc3Sc3ccc(C(F)(F)F)cc32)CC1,14.8 µM (active)
8,C[C@@H](N)c1ccc(C(=O)Nc2ccnc3[nH]ccc23)cc1,inactive
9,COc1cc(O)c2c(c1)C1OC1C[C@H](O)[C@H](O)C(=O)C=CC[C@H](C)OC2=O (stereo not given in full),18.7 µM (active)
10,CNC(=O)c1cc(Oc2ccc(NC(=O)Nc3cc(C(C)(C)C)nn3-c3ccc4ncccc4c3)c(F)c2)ccn1,inactive
11,CCOC(=O)N1CCC(=C2c3ccc(Cl)cc3CCc3cccnc32)CC1,inactive
12,CN(C)CCc1c[nH]c2ccc(C[C@H]3COC(=O)N3)cc12,10.5 µM (active)
13,CN1C(=O)C[C@H](C(=O)N[C@@H](Cc2cnc[nH]2)C(=O)N2CCC[C@@H]2C(N)=O)NC1=O,inactive
14,O=C1C(Cl)=C(NCCN2CCOCC2)C(=O)c2ncccc21,20.9 µM (active)
15,Clc1ccc(CCC(Cn2ccnc2)Sc2c(Cl)cccc2Cl)cc1 (stereo not given),inactive
16,Cc1ccc(-c2ncn(-c3ccc(Nc4nccc(-c5cccc(N6CCOCC6)c5)n4)cc3)n2)cn1,0.372 µM (active)
17,N[C@@H](Cc1cc(I)c(Oc2cc(I)c(O)c(I)c2)c(I)c1)C(=O)O,inactive
18,Cc1ccnc2c1NC(=O)c1cccnc1N2C1CC1,inactive
19,CCOC(=O)C=C[C@H](C[C@@H]1CCNC1=O)NC(=O)[C@@H](CC(=O)[C@@H](NC(=O)c1cc(C)on1)C(C)C)Cc1ccc(F)cc1,inactive
20,CC(C)(C)c1cc(C(C)(C)C)c(NC(=O)c2c[nH]c3ccccc3c2=O)cc1O,inactive
